Test [1] is described as follows: qHTS RealTime-Glo MT Cell Viability Assay in HEK293 cells - 40 hour (AID 1224874). Note: nearly all actives have a fitted effect of over 50% in size. Note: potency is the fitted concentration of half-maximal effect. Particulars: RealTime-Glo luminescence; max response: hits give low values. The gist of the method: (§1)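 Kinetic, non-lysing viability readout. Seed HEK293 (600/well) with reagent, incubate 5 h at 37 C/5% CO2, pin 23 nL compound in DMSO, incubate at 37 C, read luminescence at 0, 8, 16, 24, 32, 40 h.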
(Quantitative high-throughput screening tests each substance at several concentrations.)

Test [2] in a line: A CellTox Green Cytotoxicity Assay to monitor cytotoxicity in HEK293 cells - 24 hour (AID 1224875). Note: series mostly up to about 77 µM; nearly all actives have a fitted effect of over 45% in size. The gist of the method:
(§2)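 Real-time, in one plate: 600 HEK293 cells/well with dead-cell DNA dye, pinned compound after 5 h, 37 C incubation over 40 h; viable cells give no appreciable fluorescence.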

Test [3] in a line: A CellTox Green Cytotoxicity Assay to monitor cytotoxicity in HepG2 cells - 16 hour (AID 1224876). Note: nearly all actives have a fitted effect of over 45% in size. In outline:
(§3)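 Cytotoxicity was tracked as dead-cell DNA fluorescence in HepG2 cells treated with test compounds at 37 C; each time-point value comes from one kinetic series spanning 0, 8, 16, 24, 32 and 40 h.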

The nature of test [4]: qHTS RealTime-Glo MT Cell Viability Assay in HepG2 cells - 32 hour (AID 1224877). Note: nearly all actives have a fitted effect of over 55% in size. The gist of the method: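 Tox21 10K library screened in qHTS format on HepG2 cells carrying RealTime-Glo reagents. Compounds were added after a 5 h preincubation, and the luminescent signal from continuous culture was measured repeatedly during 40 h treatment.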
Test [5] is described as follows: A CellTox Green Cytotoxicity Assay to monitor cytotoxicity in HepG2 cells - 24 hour (AID 1224878). Note: nearly all actives have a fitted effect of over 45% in size. In outline: as §3
Test [6] is described as follows: A CellTox Green Cytotoxicity Assay to monitor cytotoxicity in HepG2 cells - 40 hour (AID 1224879). Note: nearly all actives have a fitted effect of over 40% in size. In outline: as §3
Test [7] is described as follows: qHTS RealTime-Glo MT Cell Viability Assay in HEK293 cells - 0 hour (AID 1224880). Note: top concentration of the series differs between compounds; nearly all actives have a fitted effect of over 45% in size. In outline: as §1
A short description of test [8]: A CellTox Green Cytotoxicity Assay to monitor cytotoxicity in HEK293 cells - 32 hour (AID 1224881). Note: nearly all actives have a fitted effect of over 40% in size. The gist of the method:
as §2

Test [9] is described as follows: A CellTox Green Cytotoxicity Assay to monitor cytotoxicity in HepG2 cells - 0 hour (AID 1224882). Note: nearly all actives have a fitted effect of over 35% in size. The gist of the method: as §3
The nature of test [10]: A CellTox Green Cytotoxicity Assay to monitor cytotoxicity in HepG2 cells - 32 hour (AID 1224883). Note: nearly all actives have a fitted effect of over 50% in size. The gist of the method:
as §3

Values without a mark were called inactive. Records with an inconclusive call do not appear. Active and inactive are the calls of the source. Calls come from the whole dose curve; as a rule, active = well fitted curve in the direction sought with a large enough effect in the repeat runs; inconclusive = weak or mixed curves; inactive = no such curve, though single readings can be large; an effect the other way counts as inactive or inconclusive.
% is set by controls: 0 for no effect and ±100 for the full control effect.

`NC(=O)c1ccccc1Cl`: in [1], the max response is -1.02%. The Potency result in [2], in test [3], in test [4], in test [5], in test [6] and in test [7] was “inactive” throughout. In addition, the Potency entry in test [8], in [9] and in test [10] was “inactive” in each case.
Consider `C/C=C/C(=O)C1=C(C)C=CCC1(C)C`, for which the max response in test [1] was 1.31%. Further, the Potency entry in [2], in test [3], in test [4], in test [5], in test [6] and in [7] was “inactive” throughout. For the same compound, the Potency result in [8], in [9] and in [10] was “inactive” in each case.
`CC(C)(c1ccc(Oc2ccc(N)cc2)cc1)c1ccc(Oc2ccc(N)cc2)cc1`: the Potency in [1] is 21.9 µM (active). Further, the Potency result in [2], in test [3], in test [4], in test [5], in test [6] and in [7] was “inactive” throughout. Besides, the Potency entry in test [8], in [9] and in test [10] was “inactive” in each case.
`CCc1cccc(C)c1N(C(=O)CS(=O)(=O)O)C(C)COC` (stereo not drawn): in test [1], the max response is -1.03%. Further, the Potency entry in [2], in test [3], in test [4], in test [5], in test [6] and in [7] was “inactive” in each case. Moreover, the Potency result in test [8], in [9] and in [10] was “inactive” each time.
Regarding `CCN(CC)c1ccc(C=O)c(O)c1`, in test [1], the max response is -15%. The Potency result in [2], in test [3], in [4], in test [5], in [6] and in test [7] was “inactive” throughout. Also, the Potency entry in test [8], in test [9] and in test [10] was “inactive” each time.
As to `C=Cc1ccc(O)c(OC)c1`, in test [1], the max response is 2.13%. Further, the Potency result in test [2], in test [3], in test [4], in [5], in test [6] and in test [7] was “inactive” in each case. Also, the Potency entry in test [8], in test [9] and in [10] was “inactive” in each case.
Turning to `CCOc1nc(F)cc2nc(S(=O)(=O)Nc3c(Cl)cccc3C(=O)OC)nn12`, the max response in [1] was 9.81%. In addition, the Potency result in test [2], in [3], in test [4], in [5], in [6] and in test [7] was “inactive” throughout. In addition, the Potency entry in test [8], in [9] and in test [10] was “inactive” each time.
On to `Cc1ccc(C=O)cc1`, for which the max response in test [1] was 7.49%. The Potency entry in test [2], in [3], in test [4], in test [5], in [6] and in test [7] was “inactive” each time. The Potency result in [8], in test [9] and in test [10] was “inactive” each time.
With `[Cl][Sc]([Cl])[Cl]`, in test [1], the max response was -3.01%. In addition, the Potency entry in test [2], in test [3], in test [4], in test [5], in test [6] and in test [7] was “inactive” throughout. The Potency entry in [8], in test [9] and in test [10] was “inactive” in each case.
`CC1CCC(C(C)(C)O)CC1` (stereo not drawn): the max response in test [1] is 0.893%. Further, the Potency result in test [2], in test [3], in test [4], in test [5], in [6] and in [7] was “inactive” each time. In addition, the Potency result in [8], in test [9] and in test [10] was “inactive” each time.
Turning to `Cn1ccnc1`, the max response in test [1] is 9.06%. Further, the Potency entry in test [2], in [3], in [4], in [5], in [6] and in test [7] was “inactive” each time. In addition, the Potency result in test [8], in test [9] and in test [10] was “inactive” throughout.
In the case of `CCc1cccc(CC)c1`, the max response in test [1] was 23.9%. The Potency entry in test [2], in [3], in test [4], in test [5], in test [6] and in test [7] was “inactive” in each case. For the same compound, the Potency entry in test [8], in test [9] and in test [10] was “inactive” in each case.
For the compound `c1ccc2occc2c1`, the max response in test [1] was 2.38%. Moreover, the Potency entry in test [2], in test [3], in test [4], in [5], in test [6] and in test [7] was “inactive” each time. The Potency result in test [8], in test [9] and in test [10] was “inactive” throughout.
Turning to `Cc1c(Cl)c(=O)oc2cc(O)ccc12`, the Potency in test [1] is 43.6 µM (active). The Potency entry in [2], in test [3], in [4], in test [5], in [6] and in test [7] was “inactive” throughout. Further, the Potency entry in test [8], in [9] and in test [10] was “inactive” each time.
Take `CN1CCN(C)CC1`: the max response in [1] is 7.77%. In addition, the Potency entry in [2], in [3], in [4], in test [5], in test [6] and in test [7] was “inactive” each time. Also, the Potency entry in test [8], in test [9] and in test [10] was “inactive” throughout.
With `Brc1cc(Br)cc(Br)c1`, the max response in test [1] was 0.239%. Further, the Potency entry in [2], in test [3], in test [4], in [5], in test [6] and in test [7] was “inactive” throughout. For the same compound, the Potency result in [8], in test [9] and in test [10] was “inactive” in each case.
Regarding `[Cl][Dy]([Cl])[Cl]`, the max response in [1] is -3.97%. Besides, the Potency entry in test [2], in test [3], in [4], in test [5], in test [6] and in test [7] was “inactive” each time. For the same compound, the Potency result in [8], in [9] and in test [10] was “inactive” in each case.
For `CCOC(=O)[C@H](O)[C@@H](O)C(=O)OCC`, in test [1], the max response is 5.68%. Also, the Potency entry in test [2], in test [3], in test [4], in test [5], in [6] and in test [7] was “inactive” throughout. The Potency result in test [8], in test [9] and in test [10] was “inactive” in each case.
Consider `CCCCCCCCSCc1cc(C)c(O)c(CSCCCCCCCC)c1`, for which, in [1], the max response is -17.7%. Also, the Potency result in test [2], in test [3], in [4], in test [5], in test [6] and in test [7] was “inactive” throughout. The Potency result in [8] and in test [10] was “inactive” throughout.
With `COc1cc(OC)nc(NC(=O)NS(=O)(=O)Nc2ccccc2C(=O)N(C)C)n1`, the max response in test [1] is 6.33%. Moreover, the Potency result in test [2], in test [3], in test [4], in [5], in [6] and in test [7] was “inactive” in each case. In addition, the Potency entry in [9] and in test [10] was “inactive” each time.

For the origin of these results see PubChem BioAssay (Tox21).
